Data published in PubChem BioAssay (EPA / NIEHS).
Inconclusive results are not listed. Activity calls are given as the source filed them. How the source made its calls: active means hit-call score of the fitted dose curve at least 0.9, where 1 is the maximum; inconclusive means response in the unintended direction; inactive means score below 0.9.

Assay: TOX21_p53_BLA_p4_viability: Viability Assessment in the Tox21 HCT-116 p53 Agonism Beta-lactamase Assay, Phase 4 (AID 2283597);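 further: hits lower the luminescence signal meaning cytotoxicity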
Source text: TOX21_p53_BLA_p4 is a cell-based, single-readout assay that uses HCT116, a human intestinal cell line, […] in a 1536-well plate.TOX21_p53_BLA_p4_viability is an assay readout measuring cellular ATP content and detected with CellTiter-Glo Luciferase-coupled ATP quantitation.TOX21_p53_BLA_p4_viability used a type of viability reporter where loss-of-signal activity can be used to understand changes in the cell viability. Furthermore, this assay endpoint can be referred to as a secondary readout, because this assay has produced multiple assay endpoints where this one serves a viability function. To generalize the intended target to other relatable targets, this assay endpoint is annotated to the cell cycle intended target family, where the subfamily is cytotoxicity.
Thawing Method: Place 14 mL of pre-warmed thaw medium into a 15 mL of conical tub. Remove the vial of cells to be thawed from liquid nitrogen and thaw rapidly by placing at 37C in a water bath with gentle agitation for 1-2 minutes. Decontaminate the vial by wiping with 70% ethanol before opening in a biological safety cabinet. Transfer the vial contents drop-wise into 14 mL of thaw medium in a sterile 15-mL conical tub. Centrifuge cells at 900 rpm for 4 minutes and resuspend in thaw medium. Transfer contents to the T75 tissue culture flask containing Thaw Medium and place flask in a humidified 37C/5% CO2 incubator. Switch to growth medium at first passage.Propagation Method: Aspirate medium, rinse once in DPBS, add 0.25% Trypsin/EDTA and swirl to coat the cell evenly. Add an equal volume of Growth Medium to inactivate Trypsin after 2-3 minutes incubation at 37C. Centrifuge cells at 900 rpm for 4 minutes and resuspend in growth medium. Cell should be passage or fed at least twice a week.Assay Protocol: Harvest cells from culture in growth medium and resuspend in assay medium. 2.2 Dispense 4000 cells/5 uL/well into 1536-well black/clear bottom plates using a Multidrop dispenser. After the cells were incubated at 37C for 5 hours, 23 nL of compounds dissolved in DMSO were transferred to the assay plate by a PinTool resulting in a 217-fold dilution. Incubate the plates for 16 hours at 37C, 5% CO2. Add 1 uL of 6X LiveBLAzer FRET B/G (CCF4-AM) Substrate Mixture to each well using a BioRAPTR dispenser and incubate the plates at room temperature for 2 hours. Measure fluorescence intensity at 460 and 530 nm emission and 405 nm excitation by an Envision detector. Data is expressed as the ratio of 460nm/530nm emissions. Add 4 uL of Cell-titer Glo to each well using BioRAPTR and incubate the plates at room temperature for […]. For cell viability readout that measures cytotoxicity, 4 ul/well of CellTiter-Glo reagent was added into the assay plates using a Flying Reagent Dispenser. After 30 min incubation at room temperature, the luminescence intensity in the plates was measured using a ViewLux plate reader.

SMILES	outcome	AC50
C=CCCCC	inactive	–
CO[C@@]1(NC(=O)C2SC(=C(C(N)=O)C(=O)O)S2)C(=O)N2C(C(=O)O)=C(CSc3nnnn3C)CS[C@@H]21 (stereo not given in full)	inactive	–
Nc1nc(NC2CC2)c2ncn([C@H]3C=C[C@@H](CO)C3)c2n1	inactive	–
O=C(O)/C=C/c1cnc[nH]1	inactive	–
COc1cc(S(C)=O)ccc1-c1nc2ncccc2[nH]1 (stereo not given)	inactive	–
NC(=O)Oc1ccc(Cc2ccccc2)cc1	inactive	–
CN1CCCC(CC2c3ccccc3Sc3ccccc32)C1 (stereo not given)	inactive	–
CCCn1cc[n+](C)c1C	inactive	–
COc1ccc(CC2c3cc(OC)c(OC)cc3CC[N+]2(C)CCC(=O)OCCCCCOC(=O)CC[N+]2(C)CCc3cc(OC)c(OC)cc3C2Cc2ccc(OC)c(OC)c2)cc1OC (stereo not given)	inactive	–
O=C(OC1C[C@@H]2CC3C[C@H](C1)N2CC3=O)c1c[nH]c2ccccc12 (stereo not given in full)	inactive	–
CCOC(=O)[C@H](CCc1ccccc1)N[C@@H](C)C(=O)N1CC2(C[C@H]1C(=O)O)SCCS2	inactive	–
C[C@@H](c1ncncc1F)[C@](O)(Cn1cncn1)c1ccc(F)cc1F	inactive	–
NC(=O)[C@@H]1C[C@]2(NC(=O)NC2=O)c2cc(F)ccc2O1	inactive	–
Cc1ccccc1N1C(=O)c2cc(S(N)(=O)=O)c(Cl)cc2NC1C (stereo not given)	inactive	–
Nc1c2c(nc3ccccc13)CCCC2O (stereo not given)	inactive	–
C1CSCCS1	inactive	–
Cc1cccc(C)c1NC(=O)CN1CCCC1	inactive	–
Cc1cc(O)c(Cl)cc1C	inactive	–
C1CCCNCCC1	inactive	–
CN1CCCN(C(c2ccccc2)c2ccc(Cl)cc2)CC1 (stereo not given)	–	34.8 µM (active)

SMILES	outcome	AC50
N[C@H](C(=O)O)[C@@H](O)c1ccc(O)c(O)c1	inactive	–
Brc1cc2ccccc2c2ccccc12	inactive	–
C=Cc1ccccn1	inactive	–
CC(C(=O)O)c1ccc2c(c1)Cc1cccnc1O2 (stereo not given)	inactive	–
C=CCc1cc(OC)c(O)c(C(=O)NCCO)c1	inactive	–
CC(=O)Oc1cc(C(C)C)c(OCCN(C)C)cc1C	inactive	–
CNC1(C)C2CCC(C2)C1(C)C (stereo not given)	inactive	–
O=C1NC(=O)[C@H]2[C@@H]1[C@@H]1C=C[C@H]2C1	inactive	–
NS(=O)(=O)c1ccc(Cl)c(S(N)(=O)=O)c1	inactive	–
O=C(O)c1ccc(O)cc1O	inactive	–
NC1=NCC2c3ccccc3Cc3ccccc3N12 (stereo not given)	inactive	–
O=C(O)[C@H]1CN(C/C=C/P(=O)(O)O)CCN1	inactive	–
COc1ccc(Nc2ccc(OC)cc2)cc1	inactive	–
CCC(CO)(CO)CO	inactive	–
CC(=O)OCC(=O)Nc1cc(C#N)cc(NC(=O)COC(C)=O)c1Cl	inactive	–
CC(C)C(=O)O	inactive	–
CCNC(=O)[C@@H]1CCCN1C(=O)[C@H](CCCN=C(N)N)NC(=O)[C@H](CC(C)C)NC(=O)[C@@H](CC(C)C)NC(=O)[C@H](Cc1ccc(O)cc1)NC(=O)[C@H](CO)NC(=O)[C@H](Cc1c[nH]c2ccccc12)NC(=O)[C@H](Cc1cnc[nH]1)NC(=O)[C@@H]1CCC(=O)N1	inactive	–
O[C@@H]1CO[C@H]2[C@@H]1OC[C@@H]2O	inactive	–
O=C(O)[C@H]1/C(=C/CO)O[C@@H]2CC(=O)N21	inactive	–
NC(=O)c1cn(Cc2c(F)cccc2F)nn1	inactive	–
